Several values for one entry are separate records, joined by “and”; a condition that tells them apart may be missing. Equal entries are not always repeated. Results filed as inconclusive are left out. Where a call stands in place of a potency, no number is given. The source holds several records for some structures; these can differ, active in one and inactive in another. Activity calls are given as the source filed them. Unless noted, calls come from the whole dose curve; as a rule, active = well fitted curve in the direction sought with a large enough effect in the repeat runs; inconclusive = weak or mixed curves; inactive = no such curve, though single readings can be large; an effect the other way counts as inactive or inconclusive.
Key:
[1] = qHTS assay to identify small molecule antagonists of the thyroid receptor (TR) signaling pathway - cell viability counter screen (AID 743064); note: nearly all actives have a fitted effect of over 50% in size; note: potency is the fitted concentration of half-maximal effect
Summary of the method: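 In-well cytotoxicity read by CellTiter-Fluor (30 min, 37 C) following 23.5 h exposure of GH3 cells bearing a TRE-luciferase sensor. Compounds were added alongside 1 nM (final) T3 to drive TR transactivation.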

[2] = qHTS assay to identify small molecule antagonists of the thyroid receptor (TR) signaling pathway (AID 743065); note: nearly all actives have a fitted effect of over 55% in size; note: potency is the fitted concentration of half-maximal effect
Summary of the method: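 Antagonism measured as loss of luciferase signal in GH3 cells stably carrying a TRE-luciferase reporter, co-treated with compound and T3 (1 nM final) for 23.5 h at 37 C. Viability was read in the same well by CellTiter-Fluor.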

[3] = system: thyroid hormone receptor (rat, GH3 cells); assay: qHTS assay to identify small molecule agonists of the thyroid receptor (TR) signaling pathway (AID 743066; calls by dose curve)
[4] = qHTS assay to identify small molecule antagonists of the estrogen receptor alpha (ER-alpha) signaling pathway - cell viability counter screen (AID 743074; calls by dose curve; note: nearly all actives have a fitted effect of over 45% in size)
[5] = qHTS assay to identify small molecule antagonists of the estrogen receptor alpha (ER-alpha) signaling pathway using the BG1 cell line - cell viability counter screen (AID 743081);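 note: compound given together with 17beta-estradiol as the ER stimulus; nearly all actives have a fitted effect of over 45% in size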
[6] = qHTS assay to identify small molecule that activate the aryl hydrocarbon receptor (AhR) signaling pathway - cell viability counter screen (AID 743086);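 note: HepG2 liver cells carrying the AhR DRE luciferase reporter; nearly all actives have a fitted effect of over 45% in size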
Summary of the method: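 Cytotoxicity counter screen: CellTiter-Fluor signal (30 min, 37 C) in 4000 HepG2 cells/well carrying the DRE-luciferase reporter, following 24 h compound exposure at 37 C.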

[7] = qHTS assay to identify small molecule antagonists of the peroxisome proliferator-activated receptor gamma (PPARg) signaling pathway - cell viability counter screen (AID 743194); conditions: Potency: co-treated with 50 nM rosiglitazone unless noted; note: nearly all actives have a fitted effect of over 55% in size
Summary of the method: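 Viability was measured as CellTiter-Glo luminescence in GeneBLAzer PPARg UAS-bla HEK293H cells. These cells had been exposed 17 h at 37 C to compounds together with rosiglitazone at 50 nM final, with the beta-lactamase readout taken in the same wells.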

[8] = qHTS assay for small molecule activators of the heat shock response signaling pathway - cell viability counter screen (AID 743209); note: nearly all actives have a fitted effect of over 50% in size
Summary of the method: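 Cytotoxicity counter screen run in parallel with the HSE beta-lactamase reporter, using the same wells. HeLa HSE-bla cells received compound for 5 h at 37 C; ATP-based CellTiter-Glo luminescence was measured after 30 min at room temperature.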

[9] = qHTS assay for small molecule activators of the heat shock response signaling pathway (AID 743210; active = well fitted activation curve with a large enough effect in the signal ratio in the repeat runs, with a control signal flat, not every such curve was filed as active; the % refers to the signal ratio;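 note: HeLa cells with beta-lactamase reporter driven by heat shock elements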)
Summary of the method: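 Fluorescence from a cleaved B/G FRET substrate (2.5 h, room temp) reports HSE-driven beta-lactamase in HeLa cells treated 5 h at 37 C with DMSO-dissolved compounds.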

[10] = qHTS assay to identify aromatase inhibitors - cell viability counter screen (AID 743084);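 note: cells stimulated with testosterone during compound exposure; nearly all actives have a fitted effect of over 55% in size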
[11] = qHTS assay for small molecule agonists of the antioxidant response element (ARE) signaling pathway (AID 743202; active = well fitted activation curve with a large enough effect in the signal ratio in the repeat runs, not every such curve was filed as active; the % refers to the signal ratio)
Summary of the method: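 Beta-lactamase reporter activity, read as fluorescence intensity, reflects ARE/Nrf2 pathway induction in HepG2 cells after 16 h compound exposure at 37 C; substrate loading was 2 h at room temperature.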

[12] = qHTS assay for small molecule agonists of the antioxidant response element (ARE) signaling pathway - cell viability counter screen (AID 743203; calls by dose curve; note: nearly all actives have a fitted effect of over 55% in size)
Summary of the method: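 Cytotoxicity was tested in parallel with the ARE reporter screen. ARE-bla HepG2 cells were exposed to compounds for 16 hrs, and viability was taken from CellTiter-Glo luminescence.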

Aromatase (Homo sapiens) = Aromatase (Homo sapiens) (UniProt P11511); assay: qHTS assay to identify aromatase inhibitors (AID 743083); note: nearly all actives have a fitted effect of over 55% in size
[13] = target: Peroxisome proliferator-activated receptor gamma (Homo sapiens) (UniProt P37231); assay: qHTS assay to identify small molecule agonists of the peroxisome proliferator-activated receptor gamma (PPARg) signaling pathway (AID 743094; active = well fitted activation curve with a large enough effect in the signal ratio in the repeat runs, not every such curve was filed as active; the % refers to the signal ratio)
Summary of the method: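 Cells from the PPARg UAS-bla HEK293H line are plated and incubated 5 h at 37C. Compounds in DMSO are pinned in and left 17 h at 37C. LiveBLAzer B/G substrate is then added for 1 h at room temperature before fluorescence is measured.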

[14] = target: Peroxisome proliferator-activated receptor gamma (Homo sapiens) (UniProt P37231); assay: qHTS assay to identify small molecule antagonists of the peroxisome proliferator-activated receptor gamma (PPARg) signaling pathway (AID 743191; calls by dose curve; note: nearly all actives have a fitted effect of over 30% in size)
Summary of the method: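 Beta-lactamase reporter under UAS control in HEK293H PPARg-bla cells; compound treatment 17 h at 37C. Read-out: fluorescence intensity after 1 h room-temperature incubation with LiveBLAzer B/G FRET substrate.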

[15] = target: Estrogen receptor (Homo sapiens) (UniProt P03372); assay: qHTS assay to identify small molecule antagonists of the estrogen receptor alpha (ER-alpha) signaling pathway (AID 743069; active = well fitted curve in the direction sought with a large enough effect in the signal ratio in the repeat runs, not every such curve was filed as active; the % refers to the signal ratio)
Summary of the method: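 Fluorescence intensity from a beta-lactamase FRET substrate served as the read-out. Cells: HEK293 with stably integrated ER-alpha-UAS-bla reporter. Agonist 17beta-estradiol was co-added with compounds; incubation 18 hr at 37C, substrate 2 hr at room temperature.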

[16] = target: Estrogen receptor (Homo sapiens) (UniProt P03372); assay: qHTS assay to identify small molecule agonists of the estrogen receptor alpha (ER-alpha) signaling pathway (AID 743075; calls by dose curve)
[17] = target: Estrogen receptor (Homo sapiens) (UniProt P03372); assay: qHTS assay to identify small molecule agonists of the estrogen receptor alpha (ER-alpha) signaling pathway using the BG1 cell line (AID 743079); conditions: BG1Luc4E2 cells, ERE-luciferase agonist, 22 h; activation: at 70.3 µM (top of the series) unless noted; note: nearly all actives have a fitted effect of over 20% in size; note: potency is the fitted concentration of half-maximal effect
[18] = qHTS assay to identify small molecule antagonists of the estrogen receptor alpha (ER-alpha) signaling pathway using the BG1 cell line (AID 743080; calls by dose curve;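 note: BG1 cells stimulated with 17beta-estradiol alongside compound; nearly all actives have a fitted effect of over 25% in size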)
Summary of the method: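 Luminescence from a 4×ERE-luciferase reporter in BG1-Luc-4E2 cells served as read-out. Cells, pre-cultured 5 days in stripped-serum phenol-red-free medium, were exposed to compound with 17beta-estradiol co-stimulation for 21.5 h at 37 C.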

[19] = target: Aryl hydrocarbon receptor (Homo sapiens) (UniProt P35869); assay: qHTS assay to identify small molecule that activate the aryl hydrocarbon receptor (AhR) signaling pathway (AID 743085); note: nearly all actives have a fitted effect of over 15% in size; note: potency is the fitted concentration of half-maximal effect;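 for activation: HG2L7.5c1 human HepG2 liver cells with stably integrated DRE-driven firefly reporter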
Summary of the method: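 Luminescence (ONE-Glo) from a dioxin-responsive-element luciferase reporter in HG2L7.5c1 HepG2 cells after 24 hr compound exposure at 37C; viability measured by CellTiter-Fluor fluorescence beforehand.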

Aryl hydrocarbon receptor (Homo sapiens), sequence (P35869 whole entry, looked up): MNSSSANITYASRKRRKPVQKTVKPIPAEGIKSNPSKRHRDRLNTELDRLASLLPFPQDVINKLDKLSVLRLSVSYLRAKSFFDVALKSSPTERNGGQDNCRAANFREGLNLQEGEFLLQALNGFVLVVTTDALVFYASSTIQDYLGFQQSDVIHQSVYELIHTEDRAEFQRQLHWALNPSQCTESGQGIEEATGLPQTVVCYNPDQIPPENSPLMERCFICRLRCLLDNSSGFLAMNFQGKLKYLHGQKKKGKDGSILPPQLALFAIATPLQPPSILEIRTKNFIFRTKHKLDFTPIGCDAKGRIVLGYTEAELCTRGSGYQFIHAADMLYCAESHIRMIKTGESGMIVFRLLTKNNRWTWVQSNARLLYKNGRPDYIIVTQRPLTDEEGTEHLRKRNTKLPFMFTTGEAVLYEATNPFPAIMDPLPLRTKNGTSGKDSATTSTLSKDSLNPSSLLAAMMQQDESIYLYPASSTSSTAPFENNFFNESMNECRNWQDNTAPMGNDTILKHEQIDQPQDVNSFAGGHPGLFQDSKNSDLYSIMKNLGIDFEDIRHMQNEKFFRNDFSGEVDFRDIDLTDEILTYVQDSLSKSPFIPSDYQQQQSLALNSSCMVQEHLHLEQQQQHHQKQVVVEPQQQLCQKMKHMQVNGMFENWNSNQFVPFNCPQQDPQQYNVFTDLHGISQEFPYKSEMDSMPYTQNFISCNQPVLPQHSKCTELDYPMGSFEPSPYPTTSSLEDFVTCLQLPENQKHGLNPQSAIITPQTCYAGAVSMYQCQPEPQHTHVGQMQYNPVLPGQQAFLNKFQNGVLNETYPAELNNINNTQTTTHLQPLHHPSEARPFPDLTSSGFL
Estrogen receptor (Homo sapiens), sequence (P03372 whole entry, looked up): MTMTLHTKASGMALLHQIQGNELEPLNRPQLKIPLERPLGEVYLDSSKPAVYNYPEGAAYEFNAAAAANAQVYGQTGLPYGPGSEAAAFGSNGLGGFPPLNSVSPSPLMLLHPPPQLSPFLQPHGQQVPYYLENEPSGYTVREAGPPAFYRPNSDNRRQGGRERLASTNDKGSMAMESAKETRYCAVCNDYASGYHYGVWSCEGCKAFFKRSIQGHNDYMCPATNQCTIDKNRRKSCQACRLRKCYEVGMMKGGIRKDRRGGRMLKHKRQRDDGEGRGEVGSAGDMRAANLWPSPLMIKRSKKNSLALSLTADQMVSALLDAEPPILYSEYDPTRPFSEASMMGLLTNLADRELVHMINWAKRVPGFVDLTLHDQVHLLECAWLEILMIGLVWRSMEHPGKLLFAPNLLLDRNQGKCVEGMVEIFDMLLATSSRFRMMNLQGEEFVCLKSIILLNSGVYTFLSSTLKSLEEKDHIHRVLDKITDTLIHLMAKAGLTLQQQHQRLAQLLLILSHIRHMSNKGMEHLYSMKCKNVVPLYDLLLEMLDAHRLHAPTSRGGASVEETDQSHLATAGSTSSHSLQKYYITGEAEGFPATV
Aromatase (Homo sapiens), sequence (P11511 whole entry, looked up): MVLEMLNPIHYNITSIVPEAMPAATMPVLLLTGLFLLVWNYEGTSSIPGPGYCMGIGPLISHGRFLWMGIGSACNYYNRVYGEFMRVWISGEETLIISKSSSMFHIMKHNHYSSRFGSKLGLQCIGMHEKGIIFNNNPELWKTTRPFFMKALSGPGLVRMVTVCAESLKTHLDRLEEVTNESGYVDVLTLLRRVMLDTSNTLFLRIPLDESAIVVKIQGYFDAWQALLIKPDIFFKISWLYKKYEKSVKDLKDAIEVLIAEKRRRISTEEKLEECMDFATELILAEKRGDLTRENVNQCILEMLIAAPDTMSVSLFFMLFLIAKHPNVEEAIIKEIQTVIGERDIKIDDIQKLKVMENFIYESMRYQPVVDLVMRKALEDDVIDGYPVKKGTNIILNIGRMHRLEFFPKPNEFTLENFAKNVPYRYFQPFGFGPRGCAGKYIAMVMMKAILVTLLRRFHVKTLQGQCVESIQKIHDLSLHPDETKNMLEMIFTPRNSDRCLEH
Peroxisome proliferator-activated receptor gamma (Homo sapiens), sequence (P37231 whole entry, looked up): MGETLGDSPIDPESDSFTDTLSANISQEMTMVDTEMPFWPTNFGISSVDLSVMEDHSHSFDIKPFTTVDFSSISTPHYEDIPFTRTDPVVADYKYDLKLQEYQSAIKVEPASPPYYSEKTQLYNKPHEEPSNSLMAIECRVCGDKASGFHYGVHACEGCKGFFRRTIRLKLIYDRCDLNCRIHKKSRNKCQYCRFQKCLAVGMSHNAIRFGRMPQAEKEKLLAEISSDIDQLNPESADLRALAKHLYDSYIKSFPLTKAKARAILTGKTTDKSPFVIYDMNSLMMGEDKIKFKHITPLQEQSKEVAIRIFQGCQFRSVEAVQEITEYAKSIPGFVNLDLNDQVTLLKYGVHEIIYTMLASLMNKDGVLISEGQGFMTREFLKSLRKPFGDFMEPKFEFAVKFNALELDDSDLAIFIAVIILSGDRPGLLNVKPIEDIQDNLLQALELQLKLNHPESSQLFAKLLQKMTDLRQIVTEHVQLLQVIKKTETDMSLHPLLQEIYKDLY

C=C(C)CC(C)(C)C
Potency [1]: inactive
Potency [2]: inactive
Potency [3]: inactive
Potency [4]: inactive
Potency [5]: inactive
Potency [6]: inactive
Potency [7]: inactive
Potency [8]: inactive
Potency [9]: inactive

CC(C)(C)NC[C@H](O)COc1nsnc1N1CCOCC1
Potency [1]: inactive
Potency [2]: inactive
Potency [3]: inactive
Potency [4]: inactive
Potency [5]: inactive
Potency [10]: inactive
Potency [6]: inactive
Potency [11]: inactive
Potency [12]: inactive
Potency [8]: inactive
Potency [9]: inactive

NC(=O)c1ncn([C@@H]2O[C@H](CO)[C@@H](O)[C@H]2O)n1
Potency [1]: 33.5 µM (active)
Potency [2]: 13.3 µM (active) and 28.8 µM (active)
Potency [3]: inactive
Potency [4]: inactive
Potency [5]: inactive
Potency (Aromatase (Homo sapiens)): inactive
Potency [10]: inactive
Potency [6]: inactive
Potency [13]: inactive
Potency [14]: inactive
Potency [7]: inactive
Potency [11]: inactive
Potency [8]: inactive
Potency [9]: inactive

CC(=O)OC/C=C(\C)CCC=C(C)C
Potency [2]: inactive
Potency [3]: inactive
Potency [15]: inactive
Potency [4]: inactive
Potency [16]: inactive
Potency [17]: inactive
Potency [18]: inactive
Potency [5]: inactive
Potency (Aromatase (Homo sapiens)): inactive
Potency [10]: inactive
Potency [19]: inactive
Potency [6]: inactive
Potency [13]: inactive
Potency [14]: inactive
Potency [7]: inactive
Potency [12]: inactive
Potency [8]: inactive
Potency [9]: inactive

CCCCCCC(=O)O
Potency [1]: inactive
Potency [3]: inactive
Potency [15]: inactive
Potency [4]: inactive
Potency [16]: inactive
Potency [17]: inactive
Potency [18]: inactive
Potency [5]: inactive
Potency (Aromatase (Homo sapiens)): inactive
Potency [10]: inactive
Potency [19]: inactive
Potency [6]: inactive
Potency [7]: inactive
Potency [11]: inactive
Potency [12]: inactive
Potency [8]: inactive
Potency [9]: inactive

O=C1CCCCCCCCCCC1
Potency [2]: inactive
Potency [3]: inactive
Potency [15]: inactive
Potency [4]: inactive
Potency [16]: inactive
Potency [17]: inactive
Potency [18]: inactive
Potency [5]: inactive
Potency (Aromatase (Homo sapiens)): inactive
Potency [10]: inactive
Potency [19]: inactive
Potency [6]: inactive
Potency [13]: inactive
Potency [14]: inactive
Potency [7]: inactive
Potency [8]: inactive
Potency [9]: inactive

C=C1C[C@]23C[C@@]1(O)CC[C@H]2[C@@]12C=C[C@H](O)[C@@](C)(C(=O)O1)[C@H]2[C@@H]3C(=O)O
Potency [1]: inactive
Potency [3]: inactive
Potency [4]: inactive
Potency [5]: inactive
Potency (Aromatase (Homo sapiens)): inactive
Potency [10]: inactive
Potency [19]: inactive
Potency [6]: inactive
Potency [13]: inactive
Potency [14]: inactive
Potency [11]: inactive
Potency [12]: inactive
Potency [8]: inactive

Cc1ccc([N+](=O)[O-])cc1N
Potency [1]: inactive
Potency [3]: inactive
Potency [15]: inactive
Potency [16]: inactive
Potency [17]: inactive
Potency [18]: inactive
Potency [5]: inactive
Potency (Aromatase (Homo sapiens)): inactive
Potency [10]: inactive
Potency [19]: 61 µM (active)
Potency [6]: inactive
Potency [13]: inactive
Potency [14]: inactive
Potency [7]: inactive
Potency [11]: inactive
Potency [12]: inactive
Potency [8]: inactive
Potency [9]: inactive

C1CCCNCC1
Potency [1]: inactive
Potency [3]: inactive
Potency [15]: inactive
Potency [4]: inactive
Potency [16]: inactive
Potency [17]: inactive
Potency [18]: inactive
Potency [5]: inactive
Potency (Aromatase (Homo sapiens)): inactive
Potency [10]: inactive
Potency [6]: inactive
Potency [13]: inactive
Potency [14]: inactive
Potency [7]: inactive
Potency [12]: inactive
Potency [8]: inactive
Potency [9]: inactive

O=C(NCC1CCCCN1)c1cc(OCC(F)(F)F)ccc1OCC(F)(F)F (stereo unspecified)
Potency [1]: 29.8 µM (active)
Potency [3]: inactive
Potency [4]: inactive
Potency [5]: inactive
Potency [6]: inactive
Potency [7]: inactive
Potency [12]: inactive
Potency [8]: inactive

O=C1C(N(CO)C(=O)NCO)N(CO)C(=O)N1CO (stereo unspecified)
Potency [1]: inactive
Potency [3]: inactive
Potency [15]: inactive
Potency [4]: inactive
Potency [16]: inactive
Potency [17]: inactive
Potency [18]: inactive
Potency [5]: inactive
Potency (Aromatase (Homo sapiens)): inactive
Potency [10]: inactive
Potency [19]: inactive
Potency [6]: inactive
Potency [13]: inactive
Potency [11]: inactive
Potency [8]: inactive
Potency [9]: inactive

C=CC(C)(C)C
Potency [2]: inactive
Potency [3]: inactive
Potency [15]: inactive
Potency [4]: inactive
Potency [16]: inactive
Potency [17]: inactive
Potency [18]: inactive
Potency [5]: inactive
Potency (Aromatase (Homo sapiens)): inactive
Potency [10]: inactive
Potency [19]: inactive
Potency [6]: inactive
Potency [13]: inactive
Potency [11]: inactive
Potency [12]: inactive
Potency [8]: inactive
Potency [9]: inactive

O=C(O)C1=NN(c2ccc(S(=O)(=O)O)cc2)C(=O)C1
Potency [1]: inactive
Potency [15]: inactive
Potency [4]: inactive
Potency [16]: inactive
Potency [17]: inactive
Potency [18]: inactive
Potency [5]: inactive
Potency (Aromatase (Homo sapiens)): inactive
Potency [10]: inactive
Potency [6]: inactive
Potency [13]: inactive
Potency [14]: inactive
Potency [7]: inactive
Potency [8]: inactive
Potency [9]: inactive

CCOC(=O)c1ccc(O)cc1
Potency [1]: inactive
Potency [3]: inactive
Potency [15]: inactive
Potency [4]: inactive
Potency [16]: inactive
Potency [17]: 23.7 µM (active) and 30.6 µM (active)
Potency [5]: inactive
Potency (Aromatase (Homo sapiens)): inactive
Potency [10]: inactive
Potency [6]: inactive
Potency [11]: inactive
Potency [12]: inactive
Potency [8]: inactive
Potency [9]: inactive

CCCCCCCCCCCCCC(=O)O
Potency [1]: inactive
Potency [3]: inactive
Potency [15]: inactive
Potency [16]: inactive
Potency [17]: inactive
Potency [18]: inactive
Potency [5]: inactive
Potency (Aromatase (Homo sapiens)): inactive
Potency [10]: inactive
Potency [19]: inactive
Potency [6]: inactive
Potency [13]: inactive
Potency [7]: inactive
Potency [11]: inactive
Potency [8]: inactive

CCCCC(=O)O
Potency [1]: inactive
Potency [3]: inactive
Potency [15]: inactive
Potency [4]: inactive
Potency [16]: inactive
Potency [17]: inactive and 49.1 µM (active)
Potency [18]: inactive
Potency [5]: inactive
Potency (Aromatase (Homo sapiens)): inactive
Potency [10]: inactive
Potency [6]: inactive
Potency [13]: inactive
Potency [14]: inactive
Potency [7]: inactive
Potency [11]: inactive
Potency [12]: inactive
Potency [8]: inactive
Potency [9]: inactive

O=c1n(CCCN2CCN(c3cccc(Cl)c3)CC2)nc2ccccn12
Potency [1]: inactive
Potency [3]: inactive
Potency [4]: inactive
Potency [5]: inactive
Potency (Aromatase (Homo sapiens)): inactive
Potency [10]: inactive
Potency [6]: inactive
Potency [12]: inactive
Potency [8]: inactive
Potency [9]: inactive

CCCCCC(C)=O
Potency [1]: inactive
Potency [3]: inactive
Potency [4]: inactive
Potency [5]: inactive
Potency (Aromatase (Homo sapiens)): inactive
Potency [10]: inactive
Potency [19]: inactive
Potency [6]: inactive
Potency [13]: inactive
Potency [14]: inactive
Potency [11]: inactive
Potency [12]: inactive
Potency [8]: inactive
Potency [9]: inactive

Reference: PubChem BioAssay (Tox21)
